Results filed as inconclusive are left out. Active and inactive are the calls of the source. Unless noted, the call rests on the fitted dose curve; in most records, active means well fitted curve in the direction sought with a large enough effect in the repeat runs; inconclusive means weak or mixed curves; inactive means no such curve, though single readings can be large; an effect the other way counts as inactive or inconclusive.
What was measured:
[1] = qHTS assay to identify small molecule agonists of the sonic hedgehog signaling (Shh) pathway (AID 1259368; calls by dose curve;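 further: NIH/3T3-derived 3T3Gli1-Luc cells carrying a stable Gli1-driven firefly luciferase reporter; series mostly up to about 92 µM; nearly all actives have a fitted effect of over 15% in size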)
How it was run: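 3T3Gli1-Luc (NIH/3T3 clone, stable Gli1-Luc); 4 hr pre-incubation, then cpd in DMSO 24 hr, 37 C/5% CO2; luciferase reagent 30 min RT; luminescence.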

[2] = qHTS assay to identify small molecule antagonists of the sonic hedgehog signaling (Shh) pathway (AID 1259369; calls by dose curve; further: nearly all actives have a fitted effect of over 45% in size; further: potency means the concentration at half of the fitted maximal effect)
How it was run: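 3T3Gli1-Luc, conditioned-medium-stimulated, 24hr cpd, 37C/5% CO2; Gli1-driven firefly Luc luminescence after 30min RT with luciferase reagent. Cells plated 4hr before cpd.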

[3] = molecular target: Estrogen receptor beta (Homo sapiens) (UniProt Q92731); assay: qHTS assay to identify small molecule agonists of the estrogen receptor beta (ER-beta) signaling pathway (AID 1259377; active means well fitted activation curve with a large enough effect in the signal ratio in the repeat runs, not every such curve was filed as active; the % refers to the signal ratio)
How it was run: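 A UAS-controlled beta-lactamase reporter in ER-beta-UAS-bla HEK293T cells reports receptor activation. Compounds act for 16 hr at 37C in 2% charcoal-stripped serum, and a FRET substrate is read by fluorescence after 2 hours.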

[4] = molecular target: Estrogen receptor beta (Homo sapiens) (UniProt Q92731); assay: qHTS assay to identify small molecule antagonists of the estrogen receptor beta (ER-beta) signaling pathway (AID 1259378; active means well fitted inhibition curve with a large enough effect in the signal ratio in the repeat runs, not every such curve was filed as active; the % refers to the signal ratio; further: potency means the concentration at half of the fitted maximal effect)
How it was run: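 ER-beta-UAS-bla HEK293T (GripTite) cells in 2% charcoal-stripped FBS medium were preincubated 6 hr at 37C, dosed with compound, then stimulated with 1 nM E2 (final) for 16 hr; beta-lactamase reporter read by B/G FRET fluorescence after 2 hr substrate loading.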

[5] = qHTS assay to identify small molecule agonists of the androgen receptor (AR) signaling pathway in the presence of an antagonist - cell viability counter screen (AID 1259379); further: nearly all actives have a fitted effect of over 25% in size; further: potency means the concentration at half of the fitted maximal effect
How it was run: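 Cells: MDA-kb2 (MMTV-luc, AR and GR elements), 3,000/well, 5 hr settle. Added: nilutamide 3.0uM final, then compounds (15 conc.). Incubation: 16 hr, 37C, no CO2. Read-out: CellTiter-Fluor, 1 hr, fluorescence.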

[6] = qHTS assay to identify small molecule agonists of the estrogen receptor beta (ER-beta) signaling pathway - cell viability counter screen (AID 1259380); further: nearly all actives have a fitted effect of over 30% in size; further: potency means the concentration at half of the fitted maximal effect
How it was run: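 HEK293T ER-beta-UAS-bla; 2% CS-FBS; 6 hr pre-plate, 16 hr cpd at 37C/5% CO2; LiveBLAzer read first, then CellTiter-Glo 30 min RT, luminescence.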

[7] = qHTS assay to identify small molecule antagonists of the estrogen receptor beta (ER-beta) signaling pathway - cell viability counter screen (AID 1259382); further: series mostly up to about 92 µM; nearly all actives have a fitted effect of over 55% in size
How it was run: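 Cells: ER-beta-UAS-bla HEK293T, 2,000/well, 2% CS-FBS, 6 hr settle. Cpd + E2 (1nM final), 16 hr, 37C/5% CO2. Bla FRET substrate 2 hr RT, then CellTiter-Glo 30 min RT, luminescence.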

[8] = qHTS assay to identify small molecule agonists or antagonists of the thyroid stimulating hormone receptor (TSHR) signaling pathway - wild type cell line counter screen (AID 1259384; calls by dose curve)
How it was run: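 Wild-type HEK293 cells were plated 18 h at 37 C/5% CO2, pin-dosed with compound plus Ro20-1724 medium, held 30 min at room temperature, then given cAMP-d2 and anti-cAMP-cryptate; fluorescence was read after 1 h. Fifteen concentrations, triplicate.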

[9] = qHTS assay to identify small molecule agonists of the estrogen receptor alpha (ER-alpha) signaling pathway in the presence of an antagonist - cell viability counter screen (AID 1259386);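 further: cells exposed to compounds for 22 h at 37 °C before the viability read; nearly all actives have a fitted effect of over 30% in size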; further: potency means the concentration at half of the fitted maximal effect
How it was run: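 VM7Luc4E2, stripped-serum pre-culture 5 d; 24hr plating; +ICI-182,780 10.0nM final; cpds 15 conc, 22hr, 37C/5% CO2; CellTiter-Fluor added at 21hr, fluorescence 1hr later.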

[10] = molecular target: Progesterone receptor (Homo sapiens) (UniProt P06401); assay: qHTS assay to identify small molecule agonists of the progesterone receptor (PR) signaling pathway (AID 1346784; calls by dose curve; further: nearly all actives have a fitted effect of over 30% in size)
How it was run: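 Agonist mode, quantitative HTS format in a HEK 293T line expressing a UAS-controlled beta-lactamase reporter; 16 hr compound exposure at 37C in 2% charcoal-stripped FBS, then LiveBLAzer B/G FRET fluorescence.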

[11] = molecular target: Progesterone receptor (Homo sapiens) (UniProt P06401); assay: qHTS assay to identify small molecule antagonists of the progesterone receptor (PR) signaling pathway (AID 1346795; active means well fitted inhibition curve with a large enough effect in the signal ratio in the repeat runs, not every such curve was filed as active; the % refers to the signal ratio; further: potency means the concentration at half of the fitted maximal effect)
How it was run: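 HEK293T PR-UAS-bla reporter cells in charcoal-stripped serum (2%) received compound after a 6 hr settling period, followed by R5020 agonist at 1 nM final; 16 hr incubation preceded the FRET substrate step and fluorescence measurement.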

[12] = qHTS assay to identify small molecule agonists of the progesterone receptor (PR) signaling pathway - cell viability counter screen (AID 1346799; calls by dose curve; further: nearly all actives have a fitted effect of over 45% in size; further: potency means the concentration at half of the fitted maximal effect)
How it was run: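 Counter screen for cytotoxicity: compound-treated PR-UAS-bla HEK293T cells (16 hr, 37C, 5% CO2) were assayed with CellTiter-Glo, luminescence measured after 30 min at room temperature.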

[13] = qHTS assay to identify small molecule antagonists of the TGF-beta/Smad signaling pathway - cell viability counter screen (AID 1346824); further: nearly all actives have a fitted effect of over 50% in size
How it was run: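 SBE-bla HEK 293T cells were plated overnight at 37 C, then given compounds in DMSO plus TGF-beta1 (added as 0.25 ng/mL solution) for 5 hr. After the bla read, CellTiter-Glo was added to the same wells and luminescence read after 30 min at room temperature.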

[14] = qHTS assay to identify small molecule agonists of the TGF-beta/Smad signaling pathway - cell viability counter screen (AID 1346829); further: top concentration of the series differs between compounds; nearly all actives have a fitted effect of over 45% in size
How it was run: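 Luminescence from CellTiter-Glo, read after a 30 min room-temperature incubation, gives cell viability of SBE-bla HEK 293T cells treated 5 hr with compounds at 37 C.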

[15] = qHTS assay to identify small molecule agonists of the TGF-beta/Smad signaling pathway (AID 1346859; active means well fitted activation curve with a large enough effect in the signal ratio in the repeat runs, not every such curve was filed as active; the % refers to the signal ratio; further: series mostly up to about 77 µM)
How it was run: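 Smad-responsive beta-lactamase reporter cells (HEK 293T) received compounds from DMSO stocks after overnight attachment, were incubated 5 hr, then treated 2 hr with FRET substrate before dual-emission fluorescence measurement (405 nm excitation).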

[16] = molecular target: Thyrotropin receptor (Homo sapiens) (UniProt P16473); assay: qHTS assay to identify small molecule antagonists of the thyroid stimulating hormone receptor (TSHR) signaling pathway (AID 1259385; calls by dose curve; further: nearly all actives have a fitted effect of over 20% in size; further: potency means the concentration at half of the fitted maximal effect)
How it was run: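 TSHR-HEK293 cells were plated and held 18 h at 37C/5% CO2, then given compound plus Ro20-1724 and stimulated with TSH at 1.5 ng/mL final. After 30 min at room temperature, cAMP was detected with cAMP-d2/anti-cAMP-cryptate (1 h) by fluorescence.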

[17] = qHTS assay to identify small molecule antagonists of the progesterone receptor (PR) signaling pathway - cell viability counter screen (AID 1346798); further: nearly all actives have a fitted effect of over 50% in size; further: potency means the concentration at half of the fitted maximal effect
How it was run: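 Same-well multiplex: after 16 hr at 37C with compound and R5020 stimulation, HEK293T cells carrying a UAS-bla reporter received LiveBLAzer substrate (2 hr RT), then CellTiter-Glo (30 min RT) for luminescent viability.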

[18] = molecular target: Estrogen receptor (Homo sapiens) (UniProt P03372); assay: qHTS assay to identify small molecule agonists of the estrogen receptor alpha (ER-alpha) signaling pathway in the presence of an antagonist (AID 1259383; calls by dose curve; further: top concentration of the series differs between compounds; nearly all actives have a fitted effect of over 15% in size)
How it was run: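 VM7Luc4E2, endog. ER-alpha + 4×ERE-luc; charcoal-stripped FBS, phenol red-free, 5 d; 24hr plating; +10.0nM ICI-182,780 (final); cpds 15 conc, 22hr, 37C/5% CO2; ONE-Glo luminescence.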

[19] = molecular target: Thyrotropin-releasing hormone receptor (Homo sapiens) (UniProt P34981); assay: qHTS assay to identify small molecule antagonists of the thyrotropin-releasing hormone receptor (TRHR) signaling pathway (AID 1346877; active means well fitted inhibition curve with a large enough effect in the repeat runs, not every such curve was filed as active; further: series mostly up to about 51 µM)
How it was run: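 Intracellular calcium fluorescence, read kinetically every second over 3 min, reports TRH-evoked signalling in HEK293 cells carrying TRHR. Test compounds were added 5 min ahead of a 1 nM TRH challenge.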

[20] = molecular target: Androgen receptor (Homo sapiens) (UniProt P10275); assay: qHTS assay to identify small molecule agonists of the androgen receptor (AR) signaling pathway in the presence of an antagonist (AID 1259381; calls by dose curve; further: nearly all actives have a fitted effect of over 15% in size)
How it was run: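 MDA-kb2 cells, 3,000/well, rested 5hr at 37C/0% CO2 → nilutamide 3.0uM final or buffer → compounds, 15 conc. → 16hr at 37C → ONE-Glo, 30min RT → luminescence.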

Measured: Potency

Sequence of Progesterone receptor (Homo sapiens) (P06401 whole entry, looked up): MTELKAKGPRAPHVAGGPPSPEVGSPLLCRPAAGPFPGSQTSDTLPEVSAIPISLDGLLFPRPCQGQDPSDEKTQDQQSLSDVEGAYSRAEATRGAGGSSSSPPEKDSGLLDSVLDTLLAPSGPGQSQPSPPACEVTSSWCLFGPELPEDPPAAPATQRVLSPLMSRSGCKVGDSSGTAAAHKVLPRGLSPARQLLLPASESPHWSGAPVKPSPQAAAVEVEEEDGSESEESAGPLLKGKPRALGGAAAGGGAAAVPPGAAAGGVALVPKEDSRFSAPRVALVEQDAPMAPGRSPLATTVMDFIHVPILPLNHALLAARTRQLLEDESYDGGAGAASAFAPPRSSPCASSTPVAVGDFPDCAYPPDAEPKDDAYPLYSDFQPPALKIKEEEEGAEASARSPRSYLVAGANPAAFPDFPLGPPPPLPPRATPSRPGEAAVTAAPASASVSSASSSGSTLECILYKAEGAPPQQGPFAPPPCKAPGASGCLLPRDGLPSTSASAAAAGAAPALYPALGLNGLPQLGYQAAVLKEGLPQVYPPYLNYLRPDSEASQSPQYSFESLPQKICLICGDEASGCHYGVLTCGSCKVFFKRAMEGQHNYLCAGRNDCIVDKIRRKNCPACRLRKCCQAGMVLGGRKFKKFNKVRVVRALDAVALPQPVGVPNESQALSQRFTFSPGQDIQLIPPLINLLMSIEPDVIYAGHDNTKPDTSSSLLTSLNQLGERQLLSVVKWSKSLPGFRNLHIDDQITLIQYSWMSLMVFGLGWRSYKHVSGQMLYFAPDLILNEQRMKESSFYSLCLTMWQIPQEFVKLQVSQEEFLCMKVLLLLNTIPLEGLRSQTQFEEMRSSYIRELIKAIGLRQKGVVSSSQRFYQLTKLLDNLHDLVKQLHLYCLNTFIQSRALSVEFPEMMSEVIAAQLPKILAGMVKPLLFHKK
Sequence of Thyrotropin receptor (Homo sapiens) (P16473 whole entry, looked up): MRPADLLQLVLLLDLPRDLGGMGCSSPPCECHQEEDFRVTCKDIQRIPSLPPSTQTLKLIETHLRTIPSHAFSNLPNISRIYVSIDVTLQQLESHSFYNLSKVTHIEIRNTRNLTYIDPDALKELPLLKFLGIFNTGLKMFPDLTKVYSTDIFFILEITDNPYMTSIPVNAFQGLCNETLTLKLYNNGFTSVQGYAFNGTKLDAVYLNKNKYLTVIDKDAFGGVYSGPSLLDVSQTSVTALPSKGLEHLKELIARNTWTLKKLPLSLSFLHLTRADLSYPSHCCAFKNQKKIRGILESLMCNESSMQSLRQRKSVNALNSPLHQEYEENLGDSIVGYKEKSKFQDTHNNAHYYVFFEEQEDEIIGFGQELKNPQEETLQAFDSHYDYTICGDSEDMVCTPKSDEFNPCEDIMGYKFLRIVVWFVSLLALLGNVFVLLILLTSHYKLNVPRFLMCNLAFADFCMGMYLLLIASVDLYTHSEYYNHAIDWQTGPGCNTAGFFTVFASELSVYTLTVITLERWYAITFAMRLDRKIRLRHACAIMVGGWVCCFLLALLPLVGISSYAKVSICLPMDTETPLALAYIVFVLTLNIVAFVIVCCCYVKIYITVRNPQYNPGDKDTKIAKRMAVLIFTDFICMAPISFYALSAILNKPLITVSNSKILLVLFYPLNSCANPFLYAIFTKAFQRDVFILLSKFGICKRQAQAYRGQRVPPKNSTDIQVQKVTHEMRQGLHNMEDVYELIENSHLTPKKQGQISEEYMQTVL
Sequence of Estrogen receptor (Homo sapiens) (P03372 whole entry, looked up): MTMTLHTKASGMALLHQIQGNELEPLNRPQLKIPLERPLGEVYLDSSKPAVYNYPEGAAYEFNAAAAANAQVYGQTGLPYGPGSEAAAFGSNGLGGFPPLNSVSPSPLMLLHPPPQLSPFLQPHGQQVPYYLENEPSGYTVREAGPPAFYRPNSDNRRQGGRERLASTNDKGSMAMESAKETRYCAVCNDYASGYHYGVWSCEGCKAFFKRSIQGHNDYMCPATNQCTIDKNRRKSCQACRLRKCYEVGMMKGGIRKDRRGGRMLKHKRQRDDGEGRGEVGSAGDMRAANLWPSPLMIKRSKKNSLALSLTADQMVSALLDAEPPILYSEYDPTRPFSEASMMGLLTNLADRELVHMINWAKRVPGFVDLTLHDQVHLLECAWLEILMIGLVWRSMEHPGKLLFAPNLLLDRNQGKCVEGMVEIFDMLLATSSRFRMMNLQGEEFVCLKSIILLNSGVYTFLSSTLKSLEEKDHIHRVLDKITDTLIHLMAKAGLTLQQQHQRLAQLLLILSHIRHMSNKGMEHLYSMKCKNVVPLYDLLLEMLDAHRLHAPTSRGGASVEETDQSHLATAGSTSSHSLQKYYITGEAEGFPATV
Sequence of Estrogen receptor beta (Homo sapiens) (Q92731 whole entry, looked up): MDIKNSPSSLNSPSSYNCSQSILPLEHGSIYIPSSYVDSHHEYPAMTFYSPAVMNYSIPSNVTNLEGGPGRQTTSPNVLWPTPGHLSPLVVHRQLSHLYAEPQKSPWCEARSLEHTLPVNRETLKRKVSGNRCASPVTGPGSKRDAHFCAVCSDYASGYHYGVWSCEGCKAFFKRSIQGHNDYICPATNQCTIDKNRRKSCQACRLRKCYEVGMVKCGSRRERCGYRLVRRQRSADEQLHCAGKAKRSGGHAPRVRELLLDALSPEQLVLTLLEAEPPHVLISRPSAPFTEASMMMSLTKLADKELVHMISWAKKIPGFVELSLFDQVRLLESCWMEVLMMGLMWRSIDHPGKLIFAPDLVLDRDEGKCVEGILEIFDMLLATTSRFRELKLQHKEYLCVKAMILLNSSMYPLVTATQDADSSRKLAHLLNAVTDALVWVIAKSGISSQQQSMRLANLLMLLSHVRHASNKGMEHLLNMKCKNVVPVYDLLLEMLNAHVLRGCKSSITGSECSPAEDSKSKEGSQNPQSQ
Sequence of Thyrotropin-releasing hormone receptor (Homo sapiens) (P34981 whole entry, looked up): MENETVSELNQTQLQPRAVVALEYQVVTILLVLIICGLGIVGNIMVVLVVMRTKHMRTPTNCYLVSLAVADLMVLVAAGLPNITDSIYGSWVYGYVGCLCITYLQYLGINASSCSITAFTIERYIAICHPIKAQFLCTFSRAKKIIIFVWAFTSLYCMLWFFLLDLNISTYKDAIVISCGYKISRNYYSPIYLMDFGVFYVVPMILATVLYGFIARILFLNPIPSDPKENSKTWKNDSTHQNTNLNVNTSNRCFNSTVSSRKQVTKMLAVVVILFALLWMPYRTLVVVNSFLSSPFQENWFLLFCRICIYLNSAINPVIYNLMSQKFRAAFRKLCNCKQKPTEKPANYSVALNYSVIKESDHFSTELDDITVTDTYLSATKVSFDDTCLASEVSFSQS
Sequence of Androgen receptor (Homo sapiens) (P10275 whole entry, looked up): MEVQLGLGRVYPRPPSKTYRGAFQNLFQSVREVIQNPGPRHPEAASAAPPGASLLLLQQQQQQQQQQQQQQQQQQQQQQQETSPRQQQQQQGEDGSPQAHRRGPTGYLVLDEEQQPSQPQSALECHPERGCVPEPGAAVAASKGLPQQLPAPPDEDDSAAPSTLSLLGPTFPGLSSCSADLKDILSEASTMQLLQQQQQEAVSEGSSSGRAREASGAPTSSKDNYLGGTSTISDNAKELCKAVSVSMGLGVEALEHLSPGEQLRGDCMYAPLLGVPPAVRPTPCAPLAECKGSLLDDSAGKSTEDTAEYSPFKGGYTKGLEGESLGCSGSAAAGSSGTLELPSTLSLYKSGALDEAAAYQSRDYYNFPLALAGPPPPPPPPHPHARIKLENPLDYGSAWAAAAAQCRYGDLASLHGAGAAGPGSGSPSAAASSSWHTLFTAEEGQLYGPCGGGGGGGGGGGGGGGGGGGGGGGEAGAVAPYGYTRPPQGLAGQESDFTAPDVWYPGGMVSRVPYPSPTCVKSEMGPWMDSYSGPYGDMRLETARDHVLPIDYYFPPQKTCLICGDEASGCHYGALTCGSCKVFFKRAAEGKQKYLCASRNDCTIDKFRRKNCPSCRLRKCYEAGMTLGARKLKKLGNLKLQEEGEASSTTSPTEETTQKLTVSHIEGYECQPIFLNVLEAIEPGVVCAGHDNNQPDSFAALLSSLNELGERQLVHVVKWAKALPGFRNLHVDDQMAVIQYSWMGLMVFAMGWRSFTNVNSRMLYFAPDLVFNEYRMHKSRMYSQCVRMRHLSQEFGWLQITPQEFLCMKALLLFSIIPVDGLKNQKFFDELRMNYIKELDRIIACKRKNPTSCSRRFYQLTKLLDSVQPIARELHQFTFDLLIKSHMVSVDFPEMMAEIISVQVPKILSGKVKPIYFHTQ

Cc1cc(S(=O)(=O)O)ccc1N=Nc1c(O)ccc2ccccc12
active: [5] 30.6 µM | [9] 27.3 µM
not listed: [16] | [17] | [18] | [19] | [20]
inactive: all other assays above

COC(=O)Nc1nc2ccc(C(=O)c3cccs3)cc2[nH]1
active: [2] 335 nM
not listed: [11] | [12] | [17] | [18] | [19] | [20]
inactive: all other assays above

COC(OC)(C(=O)c1ccccc1)c1ccccc1
not listed: [8] | [11] | [16] | [18] | [19] | [20]
inactive: all other assays above

CC(=O)Nc1ccccc1C
not listed: [7] | [20]
inactive: all other assays above

Cn1c(=O)c2c(ncn2CC(=O)O)n(C)c1=O
not listed: [6] | [14]
inactive: all other assays above

C=CC(C)=CCC=C(C)C
not listed: [8] | [16] | [18] | [19] | [20]
inactive: all other assays above

CCCCCCOC(=O)C(C)C
not listed: [9] | [10] | [18] | [20]
inactive: all other assays above

CN1Cc2cc(C(=O)N3CCC(C4CCNCC4)CC3)ccc2N[C@@H](CC(=O)O)C1=O
not listed: [8] | [10] | [20]
inactive: all other assays above

Cc1cc(OI)c(C(C)C)cc1-c1cc(C(C)C)c(OI)cc1C
not listed: [11] | [18] | [20]
inactive: all other assays above

Oc1cc(O)c(Cl)cc1Cl
active: [11] 49.7 µM
not listed: [8] | [12] | [19] | [20]
inactive: all other assays above

O=C1NCCN1
not listed: [7] | [9] | [10] | [19] | [20]
inactive: all other assays above

CO[C@@]12[C@H](COC(N)=O)C3=C(C(=O)C(C)=C(N)C3=O)N1C[C@@H]1N[C@@H]12
inactive: [1] | [3] | [5] | [6] | [7] | [10] | [17] | [13] | [15]
active: [2] 298 nM | [4] 18.8 µM

CCCCCCCCCCCC[N+](C)(C)CC(=O)[O-]
active: [6] 24.3 µM | [12] 21.7 µM
not listed: [7] | [16] | [17] | [20]
inactive: all other assays above

CC(C)CCCCCOC(=O)CCCCC(=O)OCCCCCC(C)C
not listed: [10] | [18] | [20]
inactive: all other assays above

CC[C@@H]([C@H](C)O)n1ncn(-c2ccc(N3CCN(c4ccc(OC[C@@H]5CO[C@@](Cn6cncn6)(c6ccc(F)cc6F)C5)cc4)CC3)cc2)c1=O
active: [2] 188 nM | [4] 5.96 µM | [5] 11.9 µM | [6] 4.22 µM | [16] 29.8 µM | [17] 16.8 µM | [12] 16.8 µM
inactive: [1] | [3] | [8] | [9] | [10] | [15] | [19]

CC[C@H](NC(=O)c1cc(F)ccc1NS(=O)(=O)c1cccc2cccnc12)c1ccccc1
active: [6] 18.3 µM
not listed: [7] | [8] | [10] | [11] | [16] | [17] | [20]
inactive: all other assays above
